Assay outcomes from PubChem BioAssay.
The list is not random: actives were taken first. Their share in the collection is about 2.4%.
C diff growth: inhibitors of Clostridium difficile growth; Clostridium difficile clinical isolate growth, OD600, 24 h; hits give low values; growth activity, negative = inhibition, % at 16 µg/mL (by protocol); 0.25% of 86,000 active;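 active = mean growth activity at or below -80% and every replicate also at or below -80%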;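 also: 0% = DMSO wells and -100% = levofloxacin 16 µg/mL wells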
Pf Dd2 growth: inhibitors of Plasmodium falciparum Dd2 growth | 2.3% of 94,000 active | P. falciparum Dd2 growth, SYBR Green, 72 h; hits give low values | activity change, % at 10 µM | AID 1159554; in the data active = activity change below about -80%
* marks the source's active call; other numbers are inactive results; x = no result shown.

SMILES	C diff growth	Pf Dd2 growth
C[C@@H]1CN([C@H](C)CO)C(=O)c2cc(NC(=O)Nc3ccc(C(F)(F)F)cc3)ccc2O[C@@H](C)CCCCO[C@@H]1CN(C)Cc1ccncc1	-4	-77
CO[C@H]1CN(C)C(=O)c2cc(NC(=O)C3CC3)ccc2OC[C@H](C)N(CCc2ccccc2)C[C@H]1C	4	-26
C[C@H](CO)N1C[C@H](C)[C@@H](CN(C)C(=O)Cc2ccccc2)Oc2cc(C#CC3(O)CCCC3)ccc2S1(=O)=O	-2	-12
COc1ccc2c3c(n(C)c2c1)[C@H](CO)N(Cc1ccc(F)cc1)CC31CCN(CC2CCOCC2)CC1	5	-22
C[C@H]1CN([C@@H](C)CO)C(=O)c2c(c3ccccc3n2C)-c2ccccc2CO[C@H]1CN(C)Cc1ccc(O)cc1	21	17
C[C@H](CO)N1C[C@H](C)[C@H](CN(C)Cc2ccc(C(=O)Nc3ccccc3N)cc2)Oc2c(NC(=O)Nc3ccc(C(F)(F)F)cc3)cccc2C1=O	7	-77
COCC#Cc1ccc2c(c1)O[C@H](CN(C)S(=O)(=O)c1ccc(F)cc1)[C@H](C)CN([C@@H](C)CO)S2(=O)=O	20	-53
Cc1noc(C)c1S(=O)(=O)Nc1ccc2c(c1)C(=O)N([C@H](C)CO)C[C@H](C)[C@@H](CN(C)S(=O)(=O)c1ccc(Cl)cc1)OCCCC[C@H](C)O2	8	-42
N#C[C@H]1[C@H](c2ccc(C#CC3CCCCC3)cc2)[C@@H](CO)N1C(=O)Nc1ccc(F)cc1	-6	-86*
CN(C)CC(=O)N[C@@H]1CC[C@@H](CC(=O)NCc2ccccc2F)O[C@@H]1CO	2	8
Cc1cccc(-c2ccc([C@H]3[C@@H](CO)N4CCCCN(S(=O)(=O)c5cccs5)C[C@@H]34)cc2)c1	1	0
COCC(=O)N(C)C[C@@H]1Oc2ncc(Br)cc2C(=O)N([C@H](C)CO)C[C@@H]1C	-2	21
CCCNC(=O)N1CCC2(CC1)CN(Cc1cccc(OC)c1)[C@H](CO)c1[nH]c3cc(OC)ccc3c12	2	-74
C[C@H]1CN([C@@H](C)CO)C(=O)c2cccc(NC(=O)c3nc4ccccc4s3)c2O[C@@H]1CN(C)C(=O)NC1CCCCC1	x	-29
COc1ccccc1C#Cc1ccc2c(c1)[C@@H]1NCC[C@@H]1[C@H](CO)N2	0	-90*
CC(C)NC[C@@H]1[C@@H](c2ccc(C3=CCCCC3)cc2)[C@@H](CO)N1C(=O)CC1CC1	5	-83*
CO[C@@H]1CN(C)C(=O)c2cc(NC(=O)c3ccc(Oc4ccccc4)cc3)ccc2OC[C@@H](C)NC[C@@H]1C	-5	-92*
C[C@H](CO)N1C[C@H](C)[C@H](CN(C)Cc2ccc(C(=O)Nc3ccccc3N)cc2)Oc2ccc(NC(=O)CCC(F)(F)F)cc2C1=O	x	-81*
C[C@H](CO)N1C[C@H](C)[C@H](CN(C)S(=O)(=O)c2ccccc2)Oc2ccc(NC(=O)Cc3cn(C)c4ccccc34)cc2C1=O	0	-93*
COc1ccccc1S(=O)(=O)N(C)C[C@H]1Oc2cc(C#CCC(C)C)ccc2S(=O)(=O)N([C@@H](C)CO)C[C@@H]1C	14	-70
COCC(=O)N1[C@@H](C#N)[C@H](c2ccccc2-c2ccccc2)[C@@H]1CO	-8	-86*
CC(C)NC(=O)N1[C@H](CO)[C@@H](c2ccccc2)C12CN(C(=O)CN(C)C)C2	-2	17
C[C@H]1CN([C@@H](C)CO)C(=O)c2cccc(NC(=O)Nc3cccc4ccccc34)c2O[C@H]1CN(C)C(=O)NC1CCCCC1	-5	-85*
COc1ccc(S(=O)(=O)Nc2ccc3c(c2)CC(=O)N([C@@H](C)CO)C[C@H](C)[C@@H](CN(C)Cc2ccc(C(=O)Nc4ccccc4N)cc2)O3)cc1	17	-88*
C[C@H](NC(=O)C[C@@H]1CC[C@@H](NC(=O)c2cccnc2)[C@H](CO)O1)c1ccccc1	x	-3
SMILES	C diff growth	Pf Dd2 growth
Cc1ccc(S(=O)(=O)Nc2ccc3c(c2)C(=O)N([C@H](C)CO)C[C@@H](C)[C@@H](CN(C)S(=O)(=O)c2ccc(C)cc2)OCCCC[C@@H](C)O3)cc1	x	-79
C[C@@H]1CN([C@@H](C)CO)C(=O)c2cccc(NC(=O)c3cnccn3)c2O[C@@H]1CN(C)Cc1ccc(-c2ccccc2)cc1	9	-87*
C[C@@H]1CN([C@H](C)CO)C(=O)Cc2cc(NS(=O)(=O)c3ccccc3)ccc2O[C@H]1CN(C)Cc1ccc(C(=O)Nc2ccccc2N)cc1	-3	-20
COc1ccc2c3c(n(C)c2c1)[C@H](CO)N(Cc1ccc(Cl)cc1)CC31CCN(CC2CC2)CC1	15	-88*
CCN1[C@@H]2Cn3c(cccc3=O)[C@H]1[C@@H](C(=O)NC1Cc3ccccc3C1)[C@@H]2CO	-3	8
C[C@@H]1CN([C@H](C)CO)C(=O)c2cccc(NC(=O)CCCCCC(=O)Nc3ccccc3N)c2O[C@@H]1CN(C)Cc1ccc2c(c1)OCO2	1	-85*
O=C(C[C@H]1CC[C@@H](NC(=O)c2ccccc2)[C@H](CO)O1)NCc1ccncn1	0	4
C[C@H](CO)N1C[C@H](C)[C@H](CN(C)C(=O)Nc2cccc3ccccc23)Oc2c(NS(=O)(=O)c3cn(C)cn3)cccc2C1=O	x	-43
COc1ccc(NC(=O)Nc2ccc3c(c2)C(=O)N([C@@H](C)CO)C[C@H](C)[C@H](CN(C)S(=O)(=O)c2ccc(Cl)cc2)OCCCC[C@@H](C)O3)cc1	8	-87*
O=C(NCCn1cc(CN2C(=O)COC[C@H]2c2ccccc2)nn1)Nc1ccccc1	-6	x
Fc1cccc(CN2[C@@H]3CNC[C@H]2C3c2ccc(-c3ccccc3)cc2)c1 (stereo partly drawn)	40	-19
CC(C)NC(=O)N(C)C[C@@H]1OCCCC[C@@H](C)Oc2ccc(NC(=O)Nc3ccccc3)cc2C(=O)N([C@@H](C)CO)C[C@H]1C	11	4
C[C@@H]1CN([C@@H](C)CO)S(=O)(=O)c2ccc(C#Cc3ccncc3)cc2O[C@@H]1CN(C)S(=O)(=O)c1ccc(F)cc1	8	-83*
Cc1cccc(-c2ccc(C3[C@@H]4CN(Cc5cccnc5)C[C@H]3N4)cc2)c1 (stereo partly drawn)	-1	-25
C[C@@H]1CN([C@H](C)CO)C(=O)c2cccc(NC(=O)CCCCCC(=O)Nc3ccccc3N)c2O[C@H]1CN(C)S(=O)(=O)c1cccs1	2	-48
C[C@H](CO)N1C[C@H](C)[C@H](CN(C)C(=O)Nc2ccc(F)cc2)Oc2c(NC(=O)Nc3ccccc3)cccc2C1=O	12	1
CCC(=O)N[C@@H]1C=C[C@H](CC(=O)NCC2CCCCC2)O[C@@H]1CO	x	-11
C[C@H]1CN([C@@H](C)CO)C(=O)c2cccc(NC(=O)CCCCCC(=O)Nc3ccccc3N)c2O[C@@H]1CN(C)S(=O)(=O)c1ccc(F)cc1	0	-31
